Assay results as given in PubChem BioAssay (Tox21).
Where “and” joins values, the source holds several entries; their conditions need not be identical. Equal values may be shown once. Records with an inconclusive call do not appear. Calls of active or inactive are those of the source. Unless noted, the call rests on the fitted dose curve; in most records, active means well fitted curve in the direction sought with a large enough effect in the repeat runs; inconclusive means weak or mixed curves; inactive means no such curve, though single readings can be large; an effect the other way counts as inactive or inconclusive.

target: Nuclear receptor subfamily 1 group I member 3 (Homo sapiens) (UniProt Q14994); assay: qHTS assay to identify small molecule antagonists of the constitutive androstane receptor (CAR) signaling pathway (AID 1224838); conditions: HepG2-CYP2B6-hCAR luciferase, CITCO-stimulated, 24 h; series mostly up to 92.4 µM; activity, negative = inhibition: at the top concentration;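 further: HepG2 cells stably expressing hCAR with CYP2B6 luciferase reporter stimulated by CITCO; nearly all actives have a fitted effect of over 40% in size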
Sequence (Q14994 whole entry, looked up): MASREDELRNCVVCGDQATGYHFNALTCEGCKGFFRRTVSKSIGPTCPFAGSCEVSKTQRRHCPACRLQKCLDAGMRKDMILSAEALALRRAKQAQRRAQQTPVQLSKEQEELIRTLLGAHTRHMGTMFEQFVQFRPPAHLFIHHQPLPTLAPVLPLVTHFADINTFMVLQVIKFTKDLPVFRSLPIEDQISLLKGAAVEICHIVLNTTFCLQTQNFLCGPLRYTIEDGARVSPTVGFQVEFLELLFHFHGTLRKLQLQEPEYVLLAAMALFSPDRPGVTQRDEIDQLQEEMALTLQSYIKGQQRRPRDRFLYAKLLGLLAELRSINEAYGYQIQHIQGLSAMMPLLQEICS
Summary of the method: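 Antagonism measured as luciferase signal (ONE-Glo, 30 min, room temperature) in CAR-stimulated cells: HepG2-CYP2B6-hCAR double-stable line exposed 24 hr at 37 C to compound in a 15-point series plus 50 nM CITCO.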
On the % scale 0 is the no-effect control and ±100 the full control effect; potency means the concentration at half of the fitted maximal effect.

SMILES	activity, negative = inhibition	Potency
OCCN(CCO)c1nc(N2CCCCC2)c2nc(N(CCO)CCO)nc(N3CCCCC3)c2n1	126% [at 42.5 µM] (inactive)	
CSc1ccc(/C=C2/C(C)=C(CC(=O)O)c3cc(F)ccc32)cc1	58.4% [at 42.5 µM] (inactive)	
CCOc1ccc2nc3cc(N)ccc3c(N)c2c1		2.66 µM (active)
CCCC(=O)OC[C@@H](OC(=O)CCC)[C@@H](OC(=O)CCC)[C@H](Cn1c2nc(=O)[nH]c(=O)c-2nc2cc(C)c(C)cc21)OC(=O)CCC		29.8 µM (active)
CSc1ccc2c(c1)C(N1CCN(C)CC1)Cc1ccccc1S2 (stereo not given)	9.36% [at 42.5 µM] (inactive)	
COc1cccc(N)c1	64.6% (inactive)	
Nc1nc2ccccc2n1Cc1ccc(F)cc1	-2.21% [at 42.5 µM] (inactive)	
CCCCN1C(=O)[C@@H]([C@H](O)C2CCCCC2)NC(=O)C12CCN(Cc1ccc(Oc3ccc(C(=O)O)cc3)cc1)CC2	-18.3% (inactive)	
CCC(CN)=C(c1ccccc1)c1ccccc1	83.2% [at 42.5 µM] (inactive)	
Nc1ccc2c3c(cccc13)-c1ccccc1-2	190% (inactive)	
O=C(OCC1CO1)C1CCCCC1C(=O)OCC1CO1 (stereo not given)	-2.31% (inactive)	
Cc1ccc(-n2nc(C(C)(C)C)cc2NC(=O)Nc2ccc(OCCN3CCOCC3)c3ccccc23)cc1	222% [at 42.5 µM] (inactive)	
Nc1c2ccccc2nc2ccccc12		956 nM (active) and 1.68 µM (active)
CCCCCCCCS(=O)C(C)Cc1ccc2c(c1)OCO2 (stereo not given)	122% (inactive)	
CC[C@@]1(O)C(=O)OCc2c1cc1n(c2=O)Cc2cc3c(CN(C)C)c(O)ccc3nc2-1		0.15 µM (active)
Nc1ccc2cc(S(=O)(=O)O)cc(O)c2c1N=Nc1ccccc1C(F)(F)F	-2.89% (inactive)	
OCc1c[nH]c2ccccc12	75.9% (inactive)	
CC[C@@]1(O)C(=O)OCc2c1cc1n(c2=O)Cc2c-1nc1ccccc1c2/C=N/OC(C)(C)C		0.0376 µM (active)
Cc1cc(=O)oc2cc(N(C)C)ccc12	134% (inactive)	
C[C@H]1[C@H]2CC[C@H]3[C@@H]4CC=C5C[C@@H](N(C)C)CC[C@]5(C)[C@H]4CC[C@]23CN1C	-15% [at 42.5 µM] (inactive)	
CCCCCCCCOC(=O)c1ccc(O)cc1		inactive
CCCCCCOC(=O)c1ccc(O)cc1		inactive
Cc1cc(O)c2ccccc2c1O		16.8 µM (active)
O=C1CCCc2c1cc1ccc3cccc4ccc2c1c34	-28.2% (inactive)	
O=C(Nc1cccc(C(F)(F)F)c1)c1cc(Br)cc(Br)c1O		15.4 µM (active)
O=C(Oc1cccc2cccnc12)c1ccccc1		0.001 µM (active)
OCCCCCCCCCCCCBr	47.1% (inactive)	

target: Nuclear receptor subfamily 1 group I member 3 (Homo sapiens) (UniProt Q14994); assay: qHTS assay to identify small molecule agonists of the constitutive androstane receptor (CAR) signaling pathway (AID 1224839); conditions: HepG2 hCAR CYP2B6-luciferase, agonist mode, 24 h; series mostly up to 92.4 µM; activation: at the top concentration; further: nearly all actives have a fitted effect of over 15% in size;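 on activation: HepG2 cells stably carrying human CAR and a CYP2B6 luciferase reporter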
Summary of the method: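 Using human hepatoma HepG2 cells engineered with hCAR and a CYP2B6-2.2kb reporter, 15-concentration compound series were incubated 24 h alongside PK11195 at 0.75 uM final, with luminescence quantified afterwards.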

SMILES	activation	Potency
OCCN(CCO)c1nc(N2CCCCC2)c2nc(N(CCO)CCO)nc(N3CCCCC3)c2n1	5.16% [at 42.5 µM] (inactive)	
CSc1ccc(/C=C2/C(C)=C(CC(=O)O)c3cc(F)ccc32)cc1	8.65% [at 42.5 µM] (inactive)	
CCOc1ccc2nc3cc(N)ccc3c(N)c2c1	-15% [at 42.5 µM] (inactive)	
CCCC(=O)OC[C@@H](OC(=O)CCC)[C@@H](OC(=O)CCC)[C@H](Cn1c2nc(=O)[nH]c(=O)c-2nc2cc(C)c(C)cc21)OC(=O)CCC	-22.4% [at 42.5 µM] (inactive)	
CCCCCCCCCCCC(=O)NCCCN(C)C	-7.79% (inactive)	
CSc1ccc2c(c1)C(N1CCN(C)CC1)Cc1ccccc1S2 (stereo not given)	-5.95% [at 42.5 µM] (inactive)	
COc1cccc(N)c1	11.2% (inactive)	
Nc1nc2ccccc2n1Cc1ccc(F)cc1		15 µM (active)
CCCCN1C(=O)[C@@H]([C@H](O)C2CCCCC2)NC(=O)C12CCN(Cc1ccc(Oc3ccc(C(=O)O)cc3)cc1)CC2	-3.49% (inactive)	
CCC(CN)=C(c1ccccc1)c1ccccc1	3.53% [at 42.5 µM] (inactive)	
Nc1ccc2c3c(cccc13)-c1ccccc1-2		21.9 µM (active)
O=C(OCC1CO1)C1CCCCC1C(=O)OCC1CO1 (stereo not given)	2.01% (inactive)	
Nc1c2ccccc2nc2ccccc12		inactive
CC[C@@]1(O)C(=O)OCc2c1cc1n(c2=O)Cc2cc3c(CN(C)C)c(O)ccc3nc2-1	-6.79% [at 42.5 µM] (inactive)	
Nc1ccc2cc(S(=O)(=O)O)cc(O)c2c1N=Nc1ccccc1C(F)(F)F	4.43% (inactive)	
OCc1c[nH]c2ccccc12		30.6 µM (active)
CC[C@@]1(O)C(=O)OCc2c1cc1n(c2=O)Cc2c-1nc1ccccc1c2/C=N/OC(C)(C)C	-12.7% [at 42.5 µM] (inactive)	
Cc1cc(=O)oc2cc(N(C)C)ccc12		61.1 µM (active)
Nc1cc(C(F)(F)F)ccc1S	13.2% [at 42.5 µM] (inactive)	
C[C@H]1[C@H]2CC[C@H]3[C@@H]4CC=C5C[C@@H](N(C)C)CC[C@]5(C)[C@H]4CC[C@]23CN1C	-4.56% [at 42.5 µM] (inactive)	
CCCCCCOC(=O)c1ccc(O)cc1		27.3 µM (active) and 54.5 µM (active)
Cc1cc(O)c2ccccc2c1O	-23.3% [at 42.5 µM] (inactive)	
O=C(Nc1cccc(C(F)(F)F)c1)c1cc(Br)cc(Br)c1O	14.3% (inactive)	
COc1ccc(-c2ccc3cc(C(=O)O)ccc3c2)cc1C12CC3CC(CC(C3)C1)C2	-3.99% [at 42.5 µM] (inactive)	
O=C(Oc1cccc2cccnc12)c1ccccc1	-14.1% [at 42.5 µM] (inactive)	
CCOC(=O)c1nc(C(Cl)(Cl)Cl)n(-c2ccc(Cl)cc2Cl)n1	-2.88% (inactive)	

test system: not listed separately; assay: qHTS assay to identify small molecule antagonists of the estrogen related receptor signaling pathway with the pleiotropic PPARgamma coactivator (PGC) from Tox21 10K library - cell viability counter screen (AID 1224840; active means well fitted cell-killing curve with a large enough effect in the repeat runs, not every such curve was filed as active; further: nearly all actives have a fitted effect of over 40% in size); conditions: PGC/ERR reporter cells viability, CellTiter-Fluor, 17.5 h; series mostly up to 92.4 µM; viability change, negative = cytotoxic: at the top concentration
Summary of the method: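 Counter-screen for cytotoxicity: after 17.5 h compound exposure at 37 C, CellTiter-Fluor reagent added to PGC/ERR cells for 30 min and fluorescence read. Cells were seeded at 2,000 per well 6 h before dosing.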

SMILES	viability change, negative = cytotoxic	Potency
CSc1ccc(/C=C2/C(C)=C(CC(=O)O)c3cc(F)ccc32)cc1	-9.44% [at 42.5 µM] (inactive)	
COc1c(C)c2c(c(O)c1C/C=C(\C)CCC(=O)O)C(=O)OC2	-23.5% [at 42.5 µM] (inactive)	
CCCCCCCCCCCC(=O)NCCCN(C)C		61.1 µM (active)
COc1cccc(N)c1	-21% (inactive)	
Nc1nc2ccccc2n1Cc1ccc(F)cc1	-17.2% [at 42.5 µM] (inactive)	
CCC(CN)=C(c1ccccc1)c1ccccc1	-15.1% [at 42.5 µM] (inactive)	
CCN(C(=O)N(CC)c1ccccc1)c1ccccc1	-13.8% (inactive)	
Cc1ccc(-n2nc(C(C)(C)C)cc2NC(=O)Nc2ccc(OCCN3CCOCC3)c3ccccc23)cc1	-13.7% [at 42.5 µM] (inactive)	
Nc1c2ccccc2nc2ccccc12	-7.17% [at 42.5 µM] (inactive)	
CCCCCCCCS(=O)C(C)Cc1ccc2c(c1)OCO2 (stereo not given)	-11.9% (inactive)	
Nc1ccc2cc(S(=O)(=O)O)cc(O)c2c1N=Nc1ccccc1C(F)(F)F	-26% (inactive)	
OCc1c[nH]c2ccccc12	-11.4% (inactive)	
CC[C@@]1(O)C(=O)OCc2c1cc1n(c2=O)Cc2c-1nc1ccccc1c2/C=N/OC(C)(C)C	-1.91% [at 42.5 µM] (inactive)	
Nc1cc(C(F)(F)F)ccc1S	-22.5% [at 42.5 µM] (inactive)	
C[C@H]1[C@H]2CC[C@H]3[C@@H]4CC=C5C[C@@H](N(C)C)CC[C@]5(C)[C@H]4CC[C@]23CN1C	-15.5% [at 42.5 µM] (inactive)	
CCCCCCCCOC(=O)c1ccc(O)cc1		inactive
CCCCN(CCCC)c1ccc(C(=O)c2ccccc2C(=O)O)c(O)c1	-25.5% (inactive)	
CCCCCCOC(=O)c1ccc(O)cc1	-13.3% (inactive)	
Cc1cc(O)c2ccccc2c1O	-23.5% [at 42.5 µM] (inactive)	
O=C1CCCc2c1cc1ccc3cccc4ccc2c1c34	-24.9% (inactive)	
O=C(Nc1cccc(C(F)(F)F)c1)c1cc(Br)cc(Br)c1O		6.86 µM (active)
COc1ccc(-c2ccc3cc(C(=O)O)ccc3c2)cc1C12CC3CC(CC(C3)C1)C2	-17.9% [at 42.5 µM] (inactive)	
